Holding throughout (test): PBM binding z-score (relative to random genomic background probes); higher = stronger binding; sequences stand for … in GC…GCGATTGACAGCGTAGAATGAAGG
The test system of test [1] is FXR:RXRa (NR concentration 270 nM, RXRa partner concentration 90 nM). The method in brief:
(§1)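 Binding z-scores were set against random background probes. The data came from custom Agilent 4×180K protein-binding microarrays carrying double-stranded probes with 34-nt variable regions, incubated 1 h with ligand-free nuclear receptor dimers. Partner-specific antibodies detected binding, and scanned fluorescence was regression-normalized.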

Test [2] concerns LXRa:RXRa (NR concentration 270 nM, RXRa partner concentration 90 nM). The method in brief: as §1
Test [3] has as its system LXRa homodimer (NR concentration 270 nM). Summed up:
as §1

Test [4] has as its system LXRb:RXRa (NR concentration 270 nM, RXRa partner concentration 90 nM). Summed up:
as §1

Test [5] concerns LXRb homodimer (NR concentration 270 nM). Summed up:
as §1

Test [6] concerns PPARa:RXRa (NR concentration 270 nM, RXRa partner concentration 90 nM). The method in brief:
as §1

For test [7], the system named is PPARg:RXRa (NR concentration 180 nM, RXRa partner concentration 90 nM). Summed up: as §1
Test [8] has as its system PPARg:RXRa 270nM:90nM, anti-RXR (NR concentration 270 nM, RXRa partner concentration 90 nM). Summed up: as §1
In test [9] the test system is PPARg:RXRa 30nM:10nM, anti-RXR (NR concentration 30 nM, RXRa partner concentration 10 nM). The method in brief:
as §1

In test [10] the test system is PPARg:RXRa 90nM:30nM, anti-RXR (NR concentration 90 nM, RXRa partner concentration 30 nM). Summed up:
as §1

In test [11] the test system is PPARg:RXRa DBDmut IVT, anti-RXR (DBD mutation: RXRa K156A/R161A, NR concentration 270 nM, RXRa partner concentration 90 nM). The method in brief:
as §1

Test [12] has as its system PPARg:RXRa IVT, anti-PPARg (NR concentration 270 nM, RXRa partner concentration 90 nM). Summed up: as §1
Test [13] deals with PPARg DBDmut:RXRa IVT, anti-PPARg (DBD mutation: PPARg1 K132A/R137A, NR concentration 270 nM, RXRa partner concentration 90 nM). The method in brief:
as §1

In test [14] the test system is PPARg DBDmut IVT, anti-PPARg (DBD mutation: PPARg1 K132A/R137A, NR concentration 270 nM). Summed up:
as §1

In test [15] the test system is PPARg homodimer (NR concentration 180 nM). Summed up:
as §1

Test [16] concerns PXR:RXRa (NR concentration 270 nM, RXRa partner concentration 90 nM). The method in brief: as §1
In test [17] the test system is PXR homodimer (NR concentration 270 nM). Summed up: as §1
The test system of test [18] is RARa:RXR (NR concentration 270 nM, RXRa partner concentration 90 nM). Summed up:
as §1

Test [19] concerns RARa homodimer (NR concentration 270 nM). Summed up:
as §1

For test [20], the system named is RARb:RXRa (NR concentration 270 nM, RXRa partner concentration 90 nM). Summed up:
as §1

For TCGAGTAGCTTAGTCGGGGCATTCAGCCAACATA, the PBM binding z-score in [1] was -0.445; in test [2], -0.555; in [3], -0.699; in [4] it was -0.343; in test [5], -0.785; in [6], -0.102. Moreover, the PBM binding z-score in test [7] is -0.707; in [8], -0.0775; in test [9] it was 0.66; in test [10] it was 0.255; in [11], 0.289; in test [12], -0.763. Moreover, the PBM binding z-score in test [13] was -1.22; in [14], -0.887; in test [15], -1.34; in [16] it was -0.503; in [17] it was -1.1; in test [18], -0.495. Moreover, the figures for the PBM binding z-score in test [19] and in test [20] were -0.83 and -0.355, respectively.

On to ATCGAAAGGTCGTGAGGTGAGGATACAGAAAGGC, for which the PBM binding z-score in [1] is 5.69; in [2], 4.09; in [3], 0.323; in test [4] it was 3.37; in test [5], 0.581; in test [6] it was 5.08. Also, the PBM binding z-score in test [7] came to 4.41; in test [8], 4.73; in test [9], 1.86; in [10] it was 3.51; in test [11] it was 0.406; in test [12], 2.89. Moreover, the PBM binding z-score in test [13] was 1.55; in test [14], 0.615; in test [15], 2.28; in [16], 3.3; in test [17], 0.684; in test [18], 4.61. Besides, the PBM binding z-score in test [19] was 1.12; in test [20], 4.13.

As to CGTCCATGGTCATAGGAGGTCAGTGAAGACAGAT, the PBM binding z-score in test [1] was 1.81; in test [2], 3.6; in test [3], 1.31; in test [4], 2.3; in test [5] it was -0.0706; in test [6], 2.59. The PBM binding z-score is 0.994 in test [7]; 1.19 in test [8]; -0.128 in [9]; 0.421 in test [10]; 0.484 in [11]; 2.01 in test [12]. Moreover, the PBM binding z-score in test [13] was -0.127; in test [14] it was -0.368; in [15], 2.09; in test [16], 3.77; in test [17], 0.616; in test [18], 2.79. Further, the PBM binding z-score worked out at 0.333 in test [19] and 2.91 in test [20].

As to CGTCCAAGATCAGCAGGTCAGTGAAAGCGACGTG, the PBM binding z-score in [1] is 0.239; in test [2] it was 0.32; in test [3] it was 0.0834; in test [4], 0.195; in test [5] it was -0.306; in test [6], 0.671. The PBM binding z-score in test [7] was 0.0765; in test [8], 0.227; in [9] it was -0.568; in [10], -0.405; in [11] it was 0.000191; in [12], -0.104. In addition, the PBM binding z-score was -0.863 in test [13]; -0.238 in test [14]; 0.712 in test [15]; 0.136 in test [16]; -0.221 in [17]; 0.583 in test [18]. Besides, the PBM binding z-score in [19] was -0.407; in [20], 1.97.

With GGAACGAGGGCAAGTTGATAGTAGAGTTTGATGG, the PBM binding z-score in test [1] is 0.866; in [2], 0.53; in test [3] it was -0.29; in test [4] it was 0.413; in test [5], -0.108; in [6] it was 1.74. The PBM binding z-score was 1.01 in test [7]; 0.848 in [8]; 0.216 in test [9]; 0.579 in test [10]; 3.65 in test [11]; 2.79 in test [12]. The PBM binding z-score was 0.241 in test [13]; -0.486 in test [14]; 0.584 in test [15]; 0.965 in test [16]; 1.17 in test [17]; 0.509 in [18]. In addition, the results for the PBM binding z-score in test [19] and in test [20] were 0.408 and 2.76, respectively.

GGAACGAGGGCAAAGTTGATAGAATCTGTCGACG: the PBM binding z-score in test [1] is 1.44; in test [2], 1.1; in [3], -0.584; in test [4], 1.01; in test [5] it was -0.45; in [6], 4.17. For the same sequence, the PBM binding z-score in test [7] was found to be 6.84; in test [8], 7.15; in [9] it was 6.22; in test [10] it was 7.35; in test [11], 4.01; in test [12], 4.36. Moreover, the PBM binding z-score was 0.353 in [13]; -0.207 in [14]; 0.397 in [15]; 1.25 in test [16]; 0.121 in test [17]; 1.74 in test [18]. For the same sequence, the PBM binding z-score in test [19] was -0.438; in test [20], 2.32.

These data come from the supplement of paper PMC6555819.
